# Compound activity as filed in PubChem BioAssay.
# PfHsp40 rescue – compounds rescuing yeast from Plasmodium falciparum HSP40 toxicity; S. cerevisiae expressing PfHsp40, growth rescue, ATP luminescence; growth rescue, % at 12.5 µM; 340,000 tested, 0.68% active; AID 504582; in the data active = growth rescue above about 28%, passing the limit was not always enough; inconclusive = no clear call, values can overlap the other calls;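 note: yeast W303a lacking pdr1 and pdr3 grown in galactose medium; growth measured after three days at 30 °C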
# BoNT F protease – BoNT F light chain protease inhibition. AID 588497. 360,000 tested, 0.22% active. inhibition, % at 10 µM. Multiplex microsphere protease cleavage assay, flow cytometry; in the data active = inhibition above about 35%, passing the limit was not always enough; inconclusive = no clear call, values can overlap the other calls
# Autofluor counter – flagged as autofluorescent in microsphere protease counterscreen; 360,000 tested, 3.1% active; compound autofluorescence counterscreen, microsphere flow cytometry; stronger effect = higher value; fluorescence intensity (test concentration not listed); AID 624483; in the data active = fluorescence intensity above about 16000; inconclusive = no clear call, values can overlap the other calls
# BoNT-A LC inh2 – inhibitors of Botulinum neurotoxin A light chain protease; AID 588499; 360,000 tested, 0.17% active; inhibition, % at 10 µM; multiplex microsphere protease substrate cleavage, flow cytometry
# Anthrax LF prot – inhibitors of Bacillus anthracis lethal factor protease. P15917. multiplex microsphere protease cleavage assay, LF. inhibition, % at 10 µM. 360,000 tested, 0.12% active. AID 588501
# MazEF act – increases E. coli MazEF RNase cleavage of RNA. P0AE70. FAM/BHQ RNA-DNA oligo cleavage fluorescence, 5 h. activation, % at 20 µM. 350,000 tested, 0.32% active. AID 504720; in the data active = activation above about 50%
# Target sequence (P0AE70 whole entry, looked up): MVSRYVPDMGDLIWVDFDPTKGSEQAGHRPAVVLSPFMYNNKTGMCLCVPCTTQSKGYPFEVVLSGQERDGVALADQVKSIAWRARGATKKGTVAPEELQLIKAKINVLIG
# Numbers stand for hits; – = inactive; ? = inconclusive; · = not tested or not shown; + = active, no number. A selection: hits, their analogues and other compounds. The true share with any hit is near 4.3%. Cut-off read from the data, not from the text of the source, unless noted: active = inhibition above about 30%; inconclusive = no clear call, values can overlap the other calls; inactive = below that.
SMILES,PfHsp40 rescue,BoNT F protease,Autofluor counter,BoNT-A LC inh2,Anthrax LF prot,MazEF act
CCCCCCCCN1[C@@H](CC(=O)OC)c2cc(F)ccc2S1(=O)=O,–,–,–,–,–,–
Cc1ccccc1OCc1nc2ccc(S(=O)(=O)N3CCOCC3)cc2[nH]1,–,–,22238,–,–,–
CCn1c(SCC(=O)Nc2ccc(OC)cc2)nc2c(c1=O)SCC2,–,–,–,–,–,–
O=C(COC(=O)c1ccc([N+](=O)[O-])o1)NC1CCCCC1,213.1,–,–,–,–,–
O=C(NC1CC1)c1cccc(NC(=O)C2CCN(S(=O)(=O)c3cccc(C(F)(F)F)c3)CC2)c1,–,–,–,–,–,–
CCOC(=O)c1sc(-c2ccc(Br)cc2)cc1N,–,–,18598,–,–,–
CSCC[C@H](N)C(=O)N1CCC(C(=O)N[C@H](C)C(=O)NC(C)c2ccccc2)CC1 (stereo partly specified),–,–,–,–,–,–
CCOc1ccc(C2c3cc(OC)c(OC)cc3CC(=O)N2c2ccccc2)cc1 (stereo unspecified),–,–,20080,–,–,–
C#CCN1C(=O)S/C(=C\c2ccc(N3CCOCC3)cc2C)C1=O,–,–,–,–,–,310
Cc1nn(Cc2ccccc2)c(C)c1NC(=O)c1cc(-c2ccc3c(c2)OCO3)on1,–,–,16514,?,–,–
CCCCn1nnnc1C(c1cc2ccccc2o1)N1CCN(C/C=C/c2ccccc2)CC1 (stereo unspecified),·,–,–,–,–,·
Cc1[nH]n(-c2ccccc2)c(=O)c1C=Nc1ccc2[nH]c(=O)[nH]c2c1,–,–,–,–,–,90.0
O=C(NNC1=C(C(=O)C(F)(F)F)CCC1)c1cccc(Cl)c1,54.0,–,–,–,–,–
Cc1cccc(OCC(=O)N(Cc2ccc(F)cc2)C2CCS(=O)(=O)C2)c1C (stereo unspecified),–,–,–,–,–,–
CCS(=O)(=O)N1CCCC(C(=O)NCCc2ccc(C)cc2)C1 (stereo unspecified),–,–,–,–,–,–
CCC(Oc1ccc(C)c(C)c1)C(=O)O (stereo unspecified),–,–,16400,–,–,–
CCN(CC)CCNC(=O)c1ccc(NC(=O)c2cc(S(=O)(=O)N3CCCCC3)ccc2N2CCOCC2)cc1,–,–,–,–,–,–
CC[n+]1c(/C=C/C=C/c2ccc(N(C)C)cc2)sc2ccccc21,245,+,–,–,–,–
COc1cccc(-c2cc(C(=O)N3CCN(C(=O)c4ccco4)CC3)on2)c1,–,–,–,–,–,–
CN(Cc1nccn1C)C(=O)c1ccc(OC2CCN(CCc3ccccc3)CC2)cc1,–,–,–,–,–,–
Cn1c(SCC(=O)N/N=C/C=C\c2ccco2)nc2ccccc21,–,–,22987,–,–,–
CC(C)Cn1c(N)c(C(=O)CSc2nnc(C3CC3)n2C2CC2)c(=O)n(C)c1=O,–,–,–,–,–,–
COc1ccc(C2C(=O)N(CCc3ccccc3)CC(=O)N2C2CCCCC2)cc1 (stereo unspecified),–,–,25113,–,–,–
CC(=O)C(C)Oc1ccc2c3c(c(=O)oc2c1)CCCCC3 (stereo unspecified),–,–,19944,?,–,–
CCOc1ccc(NC(=O)c2cccc(-n3cnnn3)c2)cc1,–,–,23535,?,–,–
SMILES,PfHsp40 rescue,BoNT F protease,Autofluor counter,BoNT-A LC inh2,Anthrax LF prot,MazEF act
O=C(NCCCCNC(=O)C1CCCC1)C1CCCC1,–,–,22858,–,–,–
COCCNC(=O)c1ccc2c(=O)n(Cc3ccco3)c(SCC(=O)NC3CCCCC3)nc2c1,–,–,–,–,–,–
O=C(Nc1ccc(OC(F)(F)F)cc1)c1cccc(-n2cnnn2)c1,–,–,–,–,–,–
Cc1ccc(CNc2oc(COc3ccccc3Cl)nc2C#N)cc1,–,–,–,–,–,–
O=c1[nH]c(SCc2ccccc2Cl)nc2c1CCCC2,–,–,20115,–,–,–
Cc1ncsc1C(=O)N1N=C2/C(=C/c3ccccc3)CCCC2C1c1ccccc1 (stereo unspecified),–,–,–,–,–,–
CCCCNC(=O)C1(C)CCCCN1C(=O)c1cc(C#N)cs1 (stereo unspecified),·,–,–,–,–,·
COC(=O)c1cnc(NNS(=O)(=O)c2ccc(Cl)cc2)nc1C(F)(F)F,–,?,–,–,–,–
